Bioassay records (PubChem)
TGFb inhibitor: blocks TGF-b signaling | Potency, µM (series often up to 46.1 µM), actives largely listed as inhibitors | HepG2 CAGA-GFP TGF-b/SMAD3 reporter, GFP fluorescence, 18 h; TGF-beta stimulated, 500 pg/mL final | hit rate 1.2% among 410,000 | AID 588855; note: nearly all actives have a fitted effect of over 65% in size
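Cell-based qHTS in HEPG2 carrying a CAGA-GFP Smad reporter; compounds added before 500 pg/mL final TGF-beta, 18 h incubation at 37 degrees C, GFP fluorescence quantified per cell by imaging cytometry.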
HepG2 tox: kills HepG2 cells in TGF-b inhibitor counter-screen; hit rate 0.76% among 410,000; Potency, µM (highest dose often 46.1 µM), usual class: cytotoxic; HepG2 CAGA-GFP viability, ATP luminescence, 18 h
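HepG2 CAGA-GFP cells (1000/well, DMEM with 1% FBS) received compound, then TGF-beta at 500 pg/mL final, and were incubated 18 hours at 37 degrees C. Viability was read by CellTiter-Glo luminescence. Media-only wells were set as complete cell-killing and DMSO as no toxicity.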
KB-V1 MDR tox: kills drug-selected multidrug resistant KB-V1 cells. KB-V1 MDR cells viability, CellTiter-Glo, 72 h. Potency, µM (highest dose often 46.1 µM), actives largely listed as cytotoxic. hit rate 3.4% among 400,000; note: nearly all actives have a fitted effect of over 60% in size
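Compound-treated KB-V1 multidrug-resistant cells, 72 h, 37 degrees C; viability by CellTiter-Glo. Fitted qHTS curves give the values.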
ATXN viability: cell viability loss in ATXN counter-screen. hit rate 0.49% among 400,000. S2 cells (HEK-293 line with an ATXN2-luciferase reporter) viability, CellTiter-Fluor protease fluorescence, 24 h. Potency, µM (series often up to 56.7 µM), most hits filed as cytotoxic. AID 651635; note: nearly all actives have a fitted effect of over 40% in size
ATXN2 expr inh: ATXN2 expression inhibition; Potency, µM (top dose mostly 57 µM), usual class: inhibitors; hit rate 0.72% among 360,000; HEK-293 ATXN2-luciferase reporter, luminescence, 24 h; note: nearly all actives have a fitted effect of over 55% in size
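qHTS (up to 57 uM final) was run with 24 h compound exposure of reporter cells at 37 °C. Each well was multiplexed: SteadyGlo luminescence measured ATXN2-luciferase expression after a fluorogenic Gly-Phe-AFC viability readout (25 uM final).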
KB-3-1 tox: kills parental KB-3-1 adenocarcinoma cells | KB-3-1 viability, CellTiter-Glo ATP luminescence, 72 h | Potency, µM (doses to about 46.1 µM), actives largely listed as cytotoxic | hit rate 1.4% among 400,000 | AID 1347075; note: nearly all actives have a fitted effect of over 60% in size
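Parental KB-3-1 viability, qHTS format: 72 h compound exposure, 37 °C; CellTiter-Glo; media-only wells and DMSO plates as controls; concentration-effect fits on corrected data.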
Hits are given with their value; n = inactive; u = inconclusive; x = not tested or not shown; [ ] = dose if it differs, or a comment. In the library only some 5.9% were active in any assay of this set; here they are far more common. Calls come from the whole dose curve; as a rule, active = well fitted curve in the direction sought with a large enough effect; inconclusive = small, poorly fitted or top-dose-only effect, or another doubt; inactive = no such curve, though single readings can be large; an effect the other way counts as inactive or inconclusive.

SMILES | TGFb inhibitor | HepG2 tox | KB-V1 MDR tox | ATXN viability | ATXN2 expr inh | KB-3-1 tox
CN(CC(=O)N1CCOCC1)Cc1c(Cl)cccc1NC(=O)c1ccccc1 | x | x | x | n | x | x
Cc1ccc2[nH]cc(C(=O)CN3CCN(c4ccccc4F)CC3)c2c1 | n | n | 10.3µM | u | u | n
Cc1ccc(NC(=O)c2ccc3c(=O)n4nc(Nc5ccccc5C)sc4nc3c2)cc1C | u | 2.82µM | n | n | n | n
N#C/C(=C(/O)c1ccco1)c1nc2ccccc2s1 | u | n | u | u | n | u
O=C(Nc1ccc(C(F)(F)F)cc1)c1cccnc1N1CCOCC1 | n | n | 16.4µM | n | n | n
Nc1cc(C(F)(F)F)ccc1S | x | x | x | n | n | x
O=C(COc1ccccc1)N(CCc1ccccc1)c1nc(-c2ccc(F)cc2)cs1 | n | n | 14.6µM | u | n | n
O=C(OCCN1CCOCC1)c1ccc2c(c1)OCCO2 | n | n | n | n | n | n
CC(=O)c1ccc(NC(=O)CCCN2C(=O)/C(=C/C(C)=C/c3ccccc3)SC2=S)cc1 | n | n | 18µM | x | n | u
Cn1c(CNC(=O)CSc2n[nH]c(-c3ccccc3)n2)nc2ccccc21 | n | n | n | x | x | n
COc1ccc(NC(=O)CC2C(=O)N(c3ccccc3)C(=O)N2CCc2sccc2C)cc1 (stereo not given) | n | n | n | u | n | n
NC(=S)N/N=C\c1ccc(-c2cccc(Cl)c2Cl)o1 | u | n | 1.3µM | n | n | 5.8µM
CCCCn1c(=N)n(CC(O)c2ccccc2)c2ccccc21 (stereo not given) | n | n | u | n | n | u
CCCCC(F)(F)[C@@]1(O)CC[C@H]2[C@H](CC(=O)[C@@H]2CCCCCCC(=O)O)O1 | x | x | x | n | u | x
COc1ccccc1Nc1nc(-c2sc(NC(=O)c3ccco3)nc2C)cs1 | n | n | n | n | n | u
CCOC(=O)c1c(C)[nH]c(C(=O)OCC(=O)N(C)CC(=O)Nc2ccccc2Cl)c1C | n | n | 13µM | n | n | n
CC1(C(=O)NS(=O)(=O)c2ccc(C#N)cc2)CCN1C(=O)C1(c2ccccc2)CC1 (stereo not given) | n | n | n | n | n | n
Cc1ccc(C(=O)N2CCn3c4c(c5cc(C)ccc53)CCCC42)cc1 (stereo not given) | u | n | n | n | n | n
C/C=C(/C)C(=O)OC1CC(C)(C)C[C@H]2C3=CC[C@@H]4[C@@]5(C)CCC(O[C@@H]6O[C@@H](C(=O)O)[C@@H](O)C(O[C@@H]7OC[C@H](O)[C@@H](O)[C@@H]7O[C@@H]7OC(CO)C(O)[C@@H](O)[C@@H]7O)C6O[C@@H]6OC(CO)C(O)C(O)C6O)[C@@](C)(CO)[C@@H]5CC[C@]4(C)[C@]3(C)CC(O)[C@@]12CO (stereo not given in full) | 14.1µM | 14.1µM | n | 31.6µM | n | n
CCC1CN(C(=O)Nc2cc(Cl)ccc2C(=O)OC)c2ccccc2S1 (stereo not given) | n | n | n | n | n | n
CCCc1[nH]c2ccc(C#N)cc2c1CCC | 20µM | n | n | x | u | n
CC(C)C(=O)Nc1cccc(-c2cnc3ccccc3n2)c1 | n | n | 13µM | n | n | n
CC1CCN(S(=O)(=O)c2ccc3c(c2)N(CC(=O)NCCN(C)C)C(=O)CO3)CC1 | n | n | n | n | n | n
CN(C)S(=O)(=O)c1ccc(N2CCCC2)c(C(=O)Nc2ccccc2Br)c1 | n | n | n | n | n | n
Oc1cccc(Nc2nc(NCC3CCCO3)c3ccccc3n2)c1 (stereo not given) | u | n | 18µM | u | n | u
SMILES | TGFb inhibitor | HepG2 tox | KB-V1 MDR tox | ATXN viability | ATXN2 expr inh | KB-3-1 tox
Cc1cnc(C(=O)Nc2ccc(OC(F)(F)F)cc2)cn1 | n | n | u | n | x | 15µM
CCCCCCC1CCC(C(=O)NC(C(=O)O)C(C)C)CC1 (stereo not given) | n | n | n | n | n | n
COc1ccc(Nc2nnc(SCc3cn4c(C)cccc4n3)s2)cc1 | u | n | u | n | n | 12µM
Cc1cc(=O)oc2cc(OCC(=O)N3CCOCC3)c(Cl)cc12 | n | n | 9.2µM | n | n | n
Cc1cc(C)cc(NC(=O)CSc2oc(-c3ccco3)nc2S(=O)(=O)c2ccc(Cl)cc2)c1 | n | n | u | n | n | n
CCOc1cc(CNC(=O)Cn2c(-c3cccs3)cc3cc(F)ccc32)ccc1OC | u | n | 12µM | u | n | n
COc1cccc2cc(C(=O)Nc3ccc(CC(=O)O)cc3)c(=O)oc12 | n | n | n | n | 3.5µM | n
CCOc1ccc(C2NC(=O)Cc3cc(OC)c(OC)cc32)cc1 (stereo not given) | n | n | n | n | n | n
Cc1cccc(-c2nc(Cn3c(SCc4cccc(C(F)(F)F)c4)nc4ccncc43)c(C)o2)c1 | u | n | n | u | n | n
Cc1ccccc1N1CC(=O)N(c2ccccc2C)CC1=O | n | n | n | n | n | n
O=C(c1cccnc1)C1CCCN(Cc2ccc3c(c2)CN(C(=O)c2cccs2)CCO3)C1 (stereo not given) | x | x | x | n | x | x
O=C(CSCc1nc2ccccc2[nH]1)N1CCN(c2cccc(Cl)c2)CC1 | u | n | 21µM | n | n | u
C=C1CC2C3CCC4=CC(=O)C=C[C@]4(C)[C@@]3(F)[C@@H](O)C[C@]2(C)[C@@]1(O)C(=O)COC(C)=O (stereo not given in full) | x | x | x | n | x | x
Cc1c(C(=O)N2CCCC2)sc2ncnc(NCCCN3CCOCC3)c12 | x | x | x | n | x | x
CCC(NC(=O)CCl)c1ccc(C)cc1 (stereo not given) | n | n | u | n | n | 20.6µM
O=C(NCCc1ccc2c(c1)OCCO2)c1cc(S(=O)(=O)N2CCCC2)ccc1Br | n | n | 21µM | n | n | u
